Screening results as filed in PubChem.
The list is not random: actives were taken first. Their share in the collection is about 11%.
IMPase inh – IMPase inhibition in cells; P97697; 120,000 tested, under 10 active; CHO-M1 cells, IP1 accumulation, HTRF TR-FRET ratio; inhibition (IP1 accumulation), % at 46.1 µM; active = well fitted curve in the direction sought with a large enough effect in the signal ratio, not every such curve was filed as active; inconclusive = small, poorly fitted or top-dose-only effect, or a change in a side signal; inactive = no such curve, though single readings can be large or run the other way; the % refers to the signal ratio;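 note: cells stimulated with carbachol in lithium chloride buffer; plate controls were DMSO basal wells for no effect and reference inhibitor wells for full effect; higher means more IMPase inhibition seen as more IP1 and lower FRET ratio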
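In this qHTS, compounds (final up to 46 uM) act on CHO-M1 cells that are then activated through the M1 receptor with carbachol, in pH 7.4 buffer containing 50 mM LiCl, for 30 min. IP1 accumulation is quantified by the IP-One immunoassay.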
IMPase Li cell – membrane-permeable IMPase blocker, potentiated with lithium; CHO-M1 cells, IP1 TR-FRET (IP-One), carbachol + lithium; Potency, µM (top dose mostly 59.4 µM), inactives show top-dose activity, negative = IMPase inhibition, hits mostly inhibitors; 0.35% of 210,000 active; AID 1457; active = well fitted curve in the direction sought with a large enough effect; inconclusive = small, poorly fitted or top-dose-only effect, or another doubt; inactive = no such curve, though single readings can be large; an effect the other way counts as inactive or inconclusive;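 note: IP1 builds up when IMPase is blocked and the TR-FRET signal falls; potency is the fitted concentration of half-maximal effect; plate controls were basal vehicle for no effect and high inhibitor control for full effect; nearly all actives have a fitted effect of over 50% in size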
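IP1 accumulation measured by competitive TR-FRET in lysed CHO-M1 cells after 30 min compound exposure at 37C, with a small lithium addition to potentiate weak responses. Hill-equation AC50 from ratio and donor-channel data.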
PNC assembly inh – perinucleolar compartment assembly inhibition; activity change (PNC), negative = inhibition, % at 10 µM; PC3M PTB-GFP, PNC prevalence imaging, 16 h; stronger effect = lower value; 3.1% of 140,000 active; AID 2417;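 active = readout at or below -70, meaning at least 70% loss of cells showing the perinucleolar compartment, a nuclear body marking cancer cells; inconclusive = readout between -30 and a set limit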;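 note: plate controls were DMSO wells for no effect and camptothecin positive control wells for full effect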
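PC3M cells stably expressing PTB-GFP, 750–1000 cells/well, treated 16 h at 37 °C with compound (23 nl of library stock), in duplicate. After paraformaldehyde fixation and Hoechst stain, imaged at 20x; PNC prevalence scored by image analysis.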
12-hLO inh – blocks human 12-lipoxygenase activity; P18054; purified 12-hLO, xylenol orange hydroperoxide absorbance; Potency, µM (titrated, usually from 57.1 µM), inactives show top-dose activity change, negative = inhibition, actives largely listed as inhibitors; 0.12% of 150,000 active; active = well fitted curve in the direction sought with a large enough effect; inconclusive = small, poorly fitted or top-dose-only effect, or another doubt; inactive = no such curve, though single readings can be large; an effect the other way counts as inactive or inconclusive; note: potency is the fitted concentration of half-maximal effect; nearly all actives have a fitted effect of over 55% in size
Target sequence (P18054 whole entry, looked up): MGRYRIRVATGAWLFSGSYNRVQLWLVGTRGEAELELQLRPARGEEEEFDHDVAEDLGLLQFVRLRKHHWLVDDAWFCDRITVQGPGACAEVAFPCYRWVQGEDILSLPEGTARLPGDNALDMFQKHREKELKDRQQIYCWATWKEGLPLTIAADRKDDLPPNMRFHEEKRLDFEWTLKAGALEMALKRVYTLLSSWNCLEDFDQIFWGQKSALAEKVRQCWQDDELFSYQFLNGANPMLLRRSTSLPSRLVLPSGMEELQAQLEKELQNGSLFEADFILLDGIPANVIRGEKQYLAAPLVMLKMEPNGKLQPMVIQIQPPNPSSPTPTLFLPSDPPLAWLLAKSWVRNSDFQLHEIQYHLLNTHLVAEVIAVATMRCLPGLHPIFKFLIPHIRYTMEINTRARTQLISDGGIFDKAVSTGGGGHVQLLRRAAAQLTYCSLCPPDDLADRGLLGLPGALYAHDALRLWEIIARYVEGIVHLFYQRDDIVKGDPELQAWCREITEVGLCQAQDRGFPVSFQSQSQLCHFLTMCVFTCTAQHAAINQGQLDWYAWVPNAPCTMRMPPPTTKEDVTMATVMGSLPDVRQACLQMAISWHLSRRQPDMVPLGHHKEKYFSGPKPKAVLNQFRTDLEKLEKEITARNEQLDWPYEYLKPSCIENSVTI
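Hydroperoxide output read as Fe(III)-xylenol orange absorbance, 573-to-405 nm ratio, after 30 min reaction with 40 uM arachidonic acid. Enzyme: 150 nM purified human 12hLO, 15 min compound preincubation; 25 mM Hepes pH 7.0, room temperature.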
ALDH1A1 inh – inhibitors of human aldehyde dehydrogenase 1A1; P00352; Purified ALDH1A1, NADH fluorescence, propionaldehyde substrate; Potency, µM (highest dose often 75.3 µM), for the others: at the highest dose activity, negative = inhibition, usual class: inhibitors; 7.3% of 220,000 active; AID 1030;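 note: potency is the fitted concentration of half-maximal effect; plate controls were no enzyme wells and a reference inhibitor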
HPGD block – inhibitors of human 15-hydroxyprostaglandin dehydrogenase (HPGD); purified HPGD, NADH fluorescence kinetic, PGE2 substrate; Potency, µM, inactives show at the top dose activity change, negative = inhibition, usual class: inhibitors; 4.3% of 150,000 active; note: potency is the fitted concentration of half-maximal effect
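NADH formation kinetics: reaction with 30 uM PGE2 and 1 mM NAD+ (final), 20 nM enzyme, Tris-HCl pH 8 with Tween 20, after 15 min compound preincubation at room temperature. Fluorescence change, last versus first of five reads.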
* = called active by the depositor; ? = inconclusive; nt = no result given; [ ] = dose if it differs, or a comment. Unless noted, calls come from the whole dose curve; as a rule, active = well fitted inhibition curve with a large enough effect (not every such curve was filed as active); inconclusive = small, poorly fitted or top-dose-only effect, or another doubt; inactive = no such curve, though single readings can be large or run the other way. Unless noted, % is set by controls: 0 for no effect and ±100 for the full control effect.

SMILES | IMPase inh | IMPase Li cell | PNC assembly inh | 12-hLO inh | ALDH1A1 inh | HPGD block
Cc1cc(C(=O)COc2ncnc3sccc23)c(C)n1C1CC1 | 2 | 19%[38.3 µM] | -16 | -4% | 20µM* | -10%
COc1cc2c(cc1OC)C(c1cccc(OC)c1OC)CC(=O)N2 (stereo not drawn) | 1 | 13%[38.3 µM] | ? | -5% | 3% | -14%
CN1CCN(CCCNC(=O)C2CC(=O)N(C3CCCCC3)C2)CC1 (stereo not drawn) | 2 | 11%[38.3 µM] | ? | 1% | 0% | 0%
CC(=O)C1=C(O)C(=O)N(CCC(=O)O)C1c1cccc(F)c1 (stereo not drawn) | -12 | 11%[38.3 µM] | ? | 7% | -9% | 25µM*
O=C(O)C12CC3CC(C1)CC(n1ncc(N4CCN(c5ccccc5)CC4)c(Cl)c1=O)(C3)C2 | nt | -9% | -9 | 1% | 7.1µM* | -5%
COc1ccc(/C=C(\C#N)C(=O)NC2CCS(=O)(=O)C2)cc1OC (stereo not drawn) | 11 | 5% | -119* | 1% | 6% | -15%
C=CCCCCCCCC(=O)OC | nt | -1% | nt | nt | 18µM* | nt
O=C(Nc1ccccc1)N1CC[C@@]2(CCCN(C(=O)c3cccc(F)c3)C2)C1 | nt | 3% | nt | 0% | -3% | -1%
CO[C@H]1COC(=O)C/C=C\[C@H](C)[C@@H](NS(=O)(=O)c2ccc(C)cc2)COC(=O)C/C=C\[C@@H]1C | nt | nt | nt | nt | -13%[13.5 µM] | nt
Cc1ccc(Cn2nnnc2CN2CCC(NC(=O)c3ccccc3F)CC2)cc1 | -2 | 3%[38.3 µM] | -17 | -7% | -1% | 1%
COc1ccc(C(=O)OC2=C(C(=O)c3ccccc3)N(C)S(=O)(=O)c3ccccc32)cc1OC | 2 | nt | nt | nt | nt | nt
Cc1cccc(N2C(S)=C(C#N)C(=O)NC2c2cccs2)c1 (stereo not drawn) | -6 | 3% | -84* | 3% | -2% | -12%
COc1ccc(-n2ncc(Cl)c(Cl)c2=O)cc1 | nt | -8% | nt | nt | 10µM* | nt
CCCCCOc1ccc(Cn2c(=O)oc3ccc(C)cc32)cc1OC | 13 | nt | nt | nt | nt | nt
CN(Cc1ccncc1)C1CC(=O)N(c2ccc(Cl)cc2)C1=O (stereo not drawn) | -2 | -19%[38.3 µM] | -28 | -1% | -10% | -5%
C=CCN1C(=O)/C(=C/c2ccc(OCC(=O)O)cc2)S/C1=N/c1nccs1 | nt | -9% | ? | -1% | 5µM* | -19%
COCCn1nnnc1C(c1cccs1)N1CCN(c2ccccc2)CC1 (stereo not drawn) | 2 | -1%[38.3 µM] | 36 | -8% | 6% | -4%
COc1ccc(S(=O)(=O)N=Nc2c(O)[nH]c3ccccc23)cc1 | nt | 2% | nt | nt | 25µM* | nt
CC1=C(C(=O)OC(C)(C)C)C(c2cccs2)NC(=O)N1 (stereo not drawn) | nt | 6% | -95* | -1% | ? | -1%
CCCn1c(-c2ccc(F)cc2)nc2c(NCCN3CCCC3)nc(C)nc21 | nt | 2% | nt | -2% | ? | ?
CC(C)CC(=O)N1CC(C)N(C(=O)CC(C)C)CC1C (stereo not drawn) | nt | 1% | 26 | 0% | 0% | 0%
O=C1c2ccccc2NC2(CCCC2)N1O | 4 | 28%[38.3 µM] | -108* | -6% | 1% | 20µM*
CCCCCO | nt | -17% | nt | -4% | -6% | -1%
COCc1cc(C)nc2sc(C(=O)N3CCCCC3)c(N)c12 | -2 | 7%[38.3 µM] | ? | 3% | 18µM* | 0.25µM*
CCCC(=O)Nc1ccc(NC(=O)c2ccco2)cn1 | 2 | nt | 20 | 0% | 2% | nt
CCCNC(=O)c1cc(-c2ccc(OC)cc2)n(CCCOC)c1C | -12 | -5% | ? | -2% | ? | 8.9µM*
O=C(c1cnccn1)N1CCC2(CC1)CCN(c1ccccc1)CC2 | nt | -3% | nt | 3% | -4% | -1%
Fc1ccccc1C1c2cccn2CCN1C(=S)Nc1ccc(Br)cc1 (stereo not drawn) | nt | 17% | nt | nt | 14µM* | nt
